# Screening results from PubChem BioAssay.
# STK33 kin inh – STK33 kinase inhibitors, primary screen, biochemical, luminescence, ADP-Glo, MBP substrate | Serine/threonine-protein kinase 33 (Homo sapiens), Q9BYT3 | inhibition, % at 12.5 µM | 0.44% of 27,000 active | AID 2322, 2010; in the data active = inhibition above about 20%
# ID4 binder – binders of human ID4 protein, primary screen, biochemical, small molecule microarray, single point. DNA-binding protein inhibitor ID-4 (Homo sapiens), P47928. Flag-ID4 binding, fluorescence F/B. calls only. 1.2% of 31,000 active; call rule not given here;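 note: a binder raises fluorescence above local background on the spot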
# * hit, by the source's call; i = inactive; ? = inconclusive; nt = not tested or not shown; + = active, no number. This excerpt belongs to a sample that is enriched for hits.
SMILES,STK33 kin inh,ID4 binder
O=C1NCC(=O)N2[C@@H]1C[C@@H](C(=O)NCc1ccc(F)cc1)[C@H]2c1cccc(OCCO)c1,-3,+
COc1ccc(S(=O)(=O)Nc2ccc3c(c2)CC(=O)N([C@H](C)CO)C[C@@H](C)[C@@H](CN(C)Cc2ccc(C(=O)O)cc2)O3)cc1,-3,i
C[C@@H]1CN([C@@H](C)CO)C(=O)c2cc(NC(=O)CCCN(C)C)ccc2O[C@@H](C)CCCCO[C@@H]1CN(C)S(=O)(=O)c1cn(C)cn1,nt,+
C[C@@H](NC(=O)C[C@H]1CC[C@@H](NC(=O)c2cccnc2)[C@@H](CO)O1)c1ccccc1,nt,i
CO/N=[N+](\[O-])N1CCCC(C(N)=O)C1 (configuration not stated),nt,i
Cn1c(NCCCN)nc2c1c(=O)n(Cc1ccccc1Cl)c(=O)n2C,-1,+
COc1ccc([Si](C)(C)[C@H]2[C@H](CCO)O[C@@]3(C(=O)N(Cc4ccc(N5CCOC5=O)cc4)c4ccccc43)[C@@H]2C)cc1,?,i
C[C@@H]1CN([C@H](C)CO)C(=O)CCCn2nncc2CO[C@@H]1CN(C)Cc1ccc(Oc2ccccc2)cc1,-5,+
CSc1cccc(NC(=O)CSc2nnc(-c3ccco3)n2C)c1,2,i
COc1cc(/C=C/C(=O)CC(=O)/C=C/c2ccc(O)c(OC)c2)ccc1O,117*,i
O=C(Nc1ccc(F)cc1)C1CC(=O)n2cnnc2N1 (configuration not stated),0,+
C[C@H](CO)N1C[C@H](C)[C@H](CN(C)S(=O)(=O)c2cn(C)cn2)Oc2ccc(NC(=O)CCCN(C)C)cc2C1=O,-1,nt
CC(C)C[C@@H]1NC(=O)[C@@H]2C[C@H](C(=O)NCc3ccc(F)cc3)[C@H](c3cccc(OCCO)c3)N2C1=O,5,i
CC(=O)[C@]12O[C@]3(COC[C@H](c4ccccc4)N3C1=O)[C@@H]1C(=O)N(C)C(=O)[C@@H]12,nt,i
COc1cc2c(cc1NC(=O)COC(C)=O)oc1ccccc12,0,i
COc1ccc(NC(=O)CSc2nnc(-c3ccco3)n2-c2ccccc2)cc1,-5,i
CCc1ccc2[nH]c(C(=O)Nc3ccccc3C(C)CC)cc2c1 (configuration not stated),nt,i
C[C@H](CO)N1C[C@H](C)[C@@H](CN(C)C(=O)Nc2ccc3c(c2)OCO3)OCc2ccccc2-c2ccccc2C1=O,nt,i
Cc1cc(O)c(C=O)c2c1C(=O)Oc1c(C)c(O)c3c(c1O2)C(O)OC3=O (configuration not stated),59*,nt
O=C(Nc1sc2c(c1C(=O)NCc1cccnc1)CCCC2)c1ccco1,12,i
C[C@H](CO)N1C[C@H](C)[C@@H](CN(C)Cc2ccccc2F)Oc2ncc(C3=CCCCC3)cc2C1=O,nt,i
COc1ccc([Si](C)(C)[C@H]2[C@H](CC(=O)N3Cc4ccccc4C[C@H]3CO)O[C@@]3(C(=O)N(C)c4c(Br)cc(C)cc43)[C@@H]2C)cc1,-2,nt
O=C(CSc1nnc(-c2ccncc2)n1-c1ccccc1)c1ccc([N+](=O)[O-])cc1,1,i
CCC(c1nc2ccccc2c(=O)n1-c1ccccn1)N1C(=O)c2ccccc2C1=O (configuration not stated),0,i
O=C(Nc1sc2c(c1C(=O)NCc1cccnc1)CCCC2)c1ccc(Cl)cc1,2,i
SMILES,STK33 kin inh,ID4 binder
Cc1c(Br)c([N+](=O)[O-])nn1CC(=O)Nc1cccc(C(F)(F)F)c1,-1,i
CNC[C@H]1Oc2ncc(-c3cccc(F)c3)cc2C(=O)N([C@@H](C)CO)C[C@H]1C,nt,i
CCN1C(=O)c2cccc3c(S(=O)(=O)N4CCCC4C(=O)O)ccc1c23 (configuration not stated),0,+
COc1cc(C)c2c(c1C=O)Oc1c(c(C)c(O)c3c1C(O)OC3=O)OC2=O (configuration not stated),15,i
COc1ccc(NC(=O)NCc2ccc(C(=O)O)cc2)c(OC)c1,-1,+
COc1ccccc1OCC(=O)Nc1oc(-c2ccccc2)c(-c2ccccc2)c1C#N,-3,+
COCC1=C2[C@@H](c3ccccc3)OB(O)C[C@@H]2n2c(=O)n(-c3ccccc3)c(=O)n2C1,nt,i
C[C@H](CO)N1C[C@H](C)[C@@H](CN(C)Cc2ccccc2C(=O)O)Oc2ncc(C3=CCCCC3)cc2C1=O,nt,+
COC(=O)c1ccccc1NC(=O)CN(c1ccc(F)cc1)S(C)(=O)=O,-3,i
COc1ccc(S(=O)(=O)N[C@@H]2CCCN(Cc3ccc(OCCO)cc3)C2)cc1,4,i
